High-throughput results from PubChem BioAssay.
Sampled rows, rich in hits. Any-hit rate of the full collection: about 18%.
PLK1 PBD inh: PLK1 (human) polo-box domain binding inhibition. 360,000 tested, 2.8% active. Plk1 PBD binding of FITC phosphopeptide, fluorescence polarization. AID 720504. Potency, µM, without a hit: max response, negative = inhibition, hits mostly inhibitors. P53350; also: series mostly up to about 57 µM; nearly all actives have a fitted effect of over 65% in size
DT40 TDP1 no CPT: qHTS for Inhibitors of human tyrosyl-DNA phosphodiesterase 1 (TDP1): qHTS in cells in absence of CPT | DT40 Tdp1-/- hTDP1 cells, no CPT, ATP luminescence, 48 h | Potency, µM (top dose mostly 46.2 µM), inactives show at the top dose activity change, negative = growth inhibition, usual class: inhibitors | 420,000 tested, 15% active; also: nearly all actives have a fitted effect of over 55% in size
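DT40 Tdp1-/-;hTDP1 cells, no CPT (DMSO vehicle only), 400 cells/well; compounds pin-transferred; ≥48 hr, 37 °C; CellTiter-Glo 30 min RT dark, luminescence read.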
VDR inh: vitamin D3 receptor (human) inhibition; 400,000 tested, 0.93% active; VDR-SRC2-3 peptide fluorescence polarization, 2 h; AID 504847; Potency, µM, inactives show max response, negative = inhibition, most hits filed as inhibitors; P11473
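Fluorescence polarization assay of small-molecule disruption of VDR binding to coregulator peptide SRC2-3. Compounds and controls pin-transferred, then read after 2 h incubation at ambient room temperature.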
TDP1 inh: TDP1 (human) enzyme inhibition | recombinant TDP1, AlphaScreen DNA substrate cleavage | Potency, µM (doses to about 130 µM), without a hit: at the top dose activity change, negative = inhibition, most hits filed as inhibitors | 350,000 tested, 0.28% active; also: nearly all actives have a fitted effect of over 40% in size
Target sequence (Q9NUW8 whole entry, looked up): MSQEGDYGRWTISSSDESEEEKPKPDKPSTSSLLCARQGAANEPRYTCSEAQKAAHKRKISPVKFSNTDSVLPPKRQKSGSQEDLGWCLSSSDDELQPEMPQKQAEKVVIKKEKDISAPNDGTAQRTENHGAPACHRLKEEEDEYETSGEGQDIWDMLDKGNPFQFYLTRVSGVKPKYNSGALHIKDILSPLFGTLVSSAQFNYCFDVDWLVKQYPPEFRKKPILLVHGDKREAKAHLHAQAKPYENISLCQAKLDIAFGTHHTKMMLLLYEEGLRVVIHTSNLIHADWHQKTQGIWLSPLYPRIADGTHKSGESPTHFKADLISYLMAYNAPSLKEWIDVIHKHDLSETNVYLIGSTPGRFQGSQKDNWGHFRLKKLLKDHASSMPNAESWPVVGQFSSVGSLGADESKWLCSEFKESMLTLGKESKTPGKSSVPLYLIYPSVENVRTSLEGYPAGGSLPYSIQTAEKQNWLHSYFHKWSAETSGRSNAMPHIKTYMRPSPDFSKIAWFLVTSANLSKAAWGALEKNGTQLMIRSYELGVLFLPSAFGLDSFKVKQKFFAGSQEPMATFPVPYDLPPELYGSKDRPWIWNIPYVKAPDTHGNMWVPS
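Recombinant human Tdp1 (E. coli-expressed, 1 nM final) preincubated with compounds 15 min at room temperature, then 5'-biotin/3'-phosphotyrosine-FITC DNA substrate (15 nM final) added for 5 min. AlphaScreen beads (10 ug/ml final) added 10 min; cleavage lowers signal.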
KAT2A inh: blocks human GCN5L2 histone acetyltransferase; Q92830; GCN5L2 HAT assay, ThioGlo1 CoA-SH fluorescence; Potency, µM (doses to about 58.9 µM), without a hit: top-dose activity change, negative = inhibition, hits mostly inhibitors; 390,000 tested, 0.21% active; AID 504327
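GCN5L2 (20nM final) in 50mM HEPES, 0.1mM EDTA pH 7.5, 0.01% Tween-20 was preincubated 15 min at room temperature with compound, then given ThioGlo1 (50uM), H3(1-25) peptide (75uM) and acetyl-CoA (70uM); CoA-thiol fluorescence (Ex340/Em540) was read at 0 and 20 min.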
DT40 TDP1 CPT: growth inhibition of DT40 Tdp1-/-;hTDP1 cells with camptothecin (screen for TDP1 inhibitors); chicken DT40 Tdp1-/-;hTDP1 cells + 20 nM CPT, ATP luminescence, 48 h; Potency, µM (top dose mostly 46.2 µM), for inactives: at the highest dose activity change, negative = growth inhibition, actives largely listed as inhibitors; 420,000 tested, 12% active; also: nearly all actives have a fitted effect of over 55% in size
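Chicken DT40 Tdp1-/- cells stably complemented with human TDP1 were seeded at 400 cells/well in medium containing 20 nM camptothecin, exposed to pin-transferred compounds, and grown at 37 °C for at least 48 hr. Viability was read as ATP luminescence.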
* hit, by the source's call; [ ] = another dose, or the depositor's remark. Calls follow the shape of the dose curve; as a rule, active = well fitted curve in the direction sought with a large enough effect; inconclusive = small, poorly fitted or top-dose-only effect, or another doubt; inactive = no such curve, though single readings can be large; an effect the other way counts as inactive or inconclusive. % is scaled to controls: 0 for no effect and ±100 for the full control effect; potency is read from the fitted curve at half-maximal effect.

Results for O=C(CSc1nc2c(c(=O)n1-c1ccccc1)SCC2)N1CCN(c2ccccc2)CC1 ?
PLK1 PBD inh: -4.7%; DT40 TDP1 no CPT: inconclusive; VDR inh: -7.4%; TDP1 inh: 0.0%; KAT2A inh: 3.4%; DT40 TDP1 CPT: 18.4µM*

Results for CCOC(=O)C1=CCN(S(=O)(=O)c2cccc(Cl)c2)C1c1cccc(C)c1 (centres undefined) ?
PLK1 PBD inh: -7.0%; DT40 TDP1 no CPT: 18.4µM*; DT40 TDP1 CPT: inconclusive

How did C[C@]12O[C@H]1[C@@H](O)C(Br)=C(CO)[C@H]2O do in these assays?
VDR inh: 1.7%; TDP1 inh: 1.9%

Results for O=C(NC(c1ccccc1)c1cnccn1)C1CCN(Cc2ccc(Cl)c(Cl)c2)CC1 (centres undefined) ?
PLK1 PBD inh: -16.4%; DT40 TDP1 no CPT: 13µM*; DT40 TDP1 CPT: 9.2µM*

What do the screens show for `COC(=O)C1=CN(c2cccc(OCc3ccccc3)c2)C(N)=C(C#N)C1c1cccc(F)c1` (centres undefined)?
PLK1 PBD inh: -7.1%; DT40 TDP1 no CPT: 23.1µM*; DT40 TDP1 CPT: 13µM*

Results for CSc1cccc(NC(=O)N2CCN(c3cc(-c4noc(C)n4)ccc3C)CC2)c1 ?
DT40 TDP1 no CPT: inconclusive; VDR inh: -3.0%; TDP1 inh: 6.6%; KAT2A inh: -9.6%; DT40 TDP1 CPT: inconclusive

How did O=C1Nc2ccc(F)cc2C12Nc1ccccc1-c1nnc(SCc3ccccc3F)nc1O2 (centres undefined) do in these assays?
PLK1 PBD inh: inconclusive; DT40 TDP1 no CPT: inconclusive; VDR inh: -22.1%; TDP1 inh: 6.4%; KAT2A inh: 1.9%; DT40 TDP1 CPT: inconclusive

How did CC(C)c1ccc(-c2nnc3n(CCc4ccccc4)c(=O)c4ccccc4n23)cc1 do in these assays?
DT40 TDP1 no CPT: 18.4µM*; VDR inh: 16.6%; TDP1 inh: 5.7%; KAT2A inh: -5.3%; DT40 TDP1 CPT: inconclusive

How did O=C(Nc1ccc(F)cc1)c1oc2ccccc2c1NC(=O)C1CCCC1 do in these assays?
PLK1 PBD inh: 4.2%; DT40 TDP1 no CPT: 18.4µM*; VDR inh: -4.0%; TDP1 inh: 1.0%; KAT2A inh: inconclusive; DT40 TDP1 CPT: inconclusive

Results for CN1c2ccccc2C(O)=C(C(=S)Nc2ccccc2)S1(=O)=O ?
PLK1 PBD inh: -23.9%; DT40 TDP1 no CPT: 25.9µM*; VDR inh: -7.6%; TDP1 inh: -6.3%; KAT2A inh: -9.1%; DT40 TDP1 CPT: 18.4µM*

What do the screens show for `COc1ccc2ccccc2c1C1CC(=O)N2CN(C3CCCCC3)CSC2=C1C#N` (centres undefined)?
PLK1 PBD inh: 13.4µM*; DT40 TDP1 no CPT: -20.7%; VDR inh: 89.1µM*; TDP1 inh: 6.1%; KAT2A inh: -27.3%; DT40 TDP1 CPT: -10.2%

What do the screens show for `CCC1CN(CCNC(=O)c2cscn2)Cc2cc(OC)ccc2O1` (centres undefined)?
DT40 TDP1 no CPT: -5.3%; DT40 TDP1 CPT: -6.5%[9.04 µM]

Results for COc1cc(NS(=O)(=O)c2ccc(NC(=S)Nc3ccccc3)cc2)nc(OC)n1 ?
PLK1 PBD inh: -5.2%; DT40 TDP1 no CPT: 11.3%; VDR inh: 9.5%; TDP1 inh: 4.3%; KAT2A inh: inconclusive; DT40 TDP1 CPT: -3.5%

How did COC(=O)[C@]12CCCCC=C1N(CCc1ccc(OC)c(OC)c1)C(=O)[C@H](CC(=O)NCC1CCCCC1)C2 do in these assays?
PLK1 PBD inh: -16.0%; DT40 TDP1 no CPT: inconclusive; DT40 TDP1 CPT: inconclusive

What do the screens show for `COc1ccc(-c2cc(C(=O)Nc3cccc(O)c3)on2)cc1OC`?
DT40 TDP1 no CPT: -12.1%; VDR inh: 9.7%; TDP1 inh: 10.4%; KAT2A inh: -13.6%; DT40 TDP1 CPT: -3.4%

How did COc1ccccc1NC(=O)CSc1nc(O)c(C/C=C/c2ccccc2)c(=O)[nH]1 do in these assays?
DT40 TDP1 no CPT: -17.9%; VDR inh: -18.9%; KAT2A inh: 0.5%; DT40 TDP1 CPT: -6.1%

Results for COc1cc(=O)n2c(c1C(=O)NCc1cccc(F)c1)CCN(Cc1cccnc1)CC2 ?
DT40 TDP1 no CPT: -19.7%; DT40 TDP1 CPT: -5.5%

What do the screens show for `COc1ccc(C(=O)Cn2nnc(-c3ccccc3NC(=O)C3CC3)n2)cc1`?
PLK1 PBD inh: -7.5%; DT40 TDP1 no CPT: 16.4µM*; VDR inh: 9.5%; TDP1 inh: 6.3%; KAT2A inh: -2.0%; DT40 TDP1 CPT: 18.4µM*

How did Cn1c(=O)n(Cc2ccccc2Cl)c(=O)c2c1[nH]c(=S)n2C do in these assays?
PLK1 PBD inh: 16.8µM*; DT40 TDP1 no CPT: -10.1%; VDR inh: -23.0%; KAT2A inh: -29.5%; DT40 TDP1 CPT: 6.1%

What do the screens show for `CC(C)(C)NC(=O)CSc1nnc(-c2ccncc2)n1Cc1ccccc1`?
PLK1 PBD inh: -4.2%; DT40 TDP1 no CPT: -1.5%; VDR inh: -3.2%; TDP1 inh: -7.1%; KAT2A inh: -24.4%; DT40 TDP1 CPT: 0.1%

Results for CCn1c(SCc2ccc(Cl)cc2)nnc1-c1ccccc1 ?
PLK1 PBD inh: 26.7µM*; DT40 TDP1 no CPT: inconclusive; VDR inh: -18.9%; TDP1 inh: 4.4%; KAT2A inh: 1.3%; DT40 TDP1 CPT: inconclusive

How did Cn1nc(-c2ccc(N3CCN(CCO)CC3)c([N+](=O)[O-])c2)c2ccccc2c1=O do in these assays?
PLK1 PBD inh: -17.8%; DT40 TDP1 no CPT: inconclusive; VDR inh: 3.4%; TDP1 inh: 2.4%; KAT2A inh: -5.6%; DT40 TDP1 CPT: 16.9%

How did OC(c1ccc(F)c(F)c1)c1nc(-c2ccc(Cl)cc2)cs1 (centres undefined) do in these assays?
PLK1 PBD inh: -2.1%; DT40 TDP1 no CPT: 16.4µM*; DT40 TDP1 CPT: inconclusive

Results for O=C1c2c(O)cccc2[C@H]([C@@H]2O[C@H](CO)[C@@H](O)[C@H](O)[C@H]2O)c2cc(CO)cc(O)c21 ?
DT40 TDP1 no CPT: -0.4%; DT40 TDP1 CPT: -18.4%

Results for O=C(Nc1ccccc1)Nc1ccc(Br)cc1F ?
PLK1 PBD inh: 8.6%; DT40 TDP1 no CPT: 20.6µM*; VDR inh: -12.9%; TDP1 inh: 3.2%; KAT2A inh: -1.6%; DT40 TDP1 CPT: 14.6µM*

How did CC(=O)c1cccc(N2C(=O)CN(S(C)(=O)=O)CC2(C)C(=O)NC2CCCC2)c1 (centres undefined) do in these assays?
DT40 TDP1 no CPT: -10.7%; VDR inh: 17.6%; TDP1 inh: 5.0%; KAT2A inh: -5.1%; DT40 TDP1 CPT: -17.8%

What do the screens show for `S=C(CN1CCCC1=S)NCCc1ccccc1`?
PLK1 PBD inh: -10.9%; DT40 TDP1 no CPT: -18.2%; VDR inh: -0.1%; KAT2A inh: -3.7%; DT40 TDP1 CPT: -15.3%
